Compound activity (PubChem)
IL1B secr inh: inflammasome signaling inhibition, IL-1 beta readout; THP-1 LPS/ATP IL-1B secretion, AlphaLISA, 16 h; active compounds read low; activity change, % at 57.5 µM; 360,000 compounds, 4.7% hits; in the data active means activity change below about -50%; inconclusive means mostly about -30% to -49%; further: on the % scale 0 is the no-effect control and ±100 the full control effect
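Secreted IL-1B measured by AlphaLISA bead assay after 16 h compound exposure of THP-1 cells; compounds (final up to 57.5 uM) added 1 h before LPS (250 ng/mL) and ATP (1.25 mM) stimulation; lower signal means less secretion.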
DT40 TDP1 CPT: growth inhibition of DT40 Tdp1-/-;hTDP1 cells with camptothecin (screen for TDP1 inhibitors); chicken DT40 Tdp1-/-;hTDP1 cells + 20 nM CPT, ATP luminescence, 48 h; Potency, µM (doses to about 46.2 µM), for inactives: top-dose activity change, negative = growth inhibition, hits mostly inhibitors; 420,000 compounds, 12% hits; AID 686979; further: potency means the concentration at half of the fitted maximal effect; on the % scale 0 is the no-effect control and ±100 the full control effect; nearly all actives have a fitted effect of over 55% in size
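Chicken DT40 Tdp1-/- cells complemented with human TDP1, 400 cells/well, exposed to compounds plus 20 nM camptothecin for at least 48 h at 37 C; viability read as ATP content by CellTiter-Glo luminescence.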
TDP1 cell noCPT: qHTS for Inhibitors of human tyrosyl-DNA phosphodiesterase 1 (TDP1): qHTS in cells in absence of CPT; DT40 Tdp1-/- hTDP1 cells, no CPT, ATP luminescence, 48 h; 420,000 compounds, 15% hits; Potency, µM (doses to about 46.2 µM), inactives show at the highest dose activity change, negative = growth inhibition, hits mostly inhibitors; further: potency means the concentration at half of the fitted maximal effect; on the % scale 0 is the no-effect control and ±100 the full control effect; nearly all actives have a fitted effect of over 55% in size
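Seeded 400 DT40-hTDP1 cells/well (vehicle DMSO, no 20 nM CPT); pinned compounds; ≥48 hr at 37 °C; CellTiter-Glo luminescence as viability measure.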
S-ASM inh: blocks human secretory acid sphingomyelinase. placental ASM, HMU-PC fluorogenic substrate, 60 min. Potency, µM (top dose mostly 57.5 µM), for the others: at the highest dose activity change, negative = inhibition, most hits filed as inhibitors. 340,000 compounds, 0.006% hits. AID 504937; further: potency means the concentration at half of the fitted maximal effect
Target sequence (P17405 47-631 limits assumed): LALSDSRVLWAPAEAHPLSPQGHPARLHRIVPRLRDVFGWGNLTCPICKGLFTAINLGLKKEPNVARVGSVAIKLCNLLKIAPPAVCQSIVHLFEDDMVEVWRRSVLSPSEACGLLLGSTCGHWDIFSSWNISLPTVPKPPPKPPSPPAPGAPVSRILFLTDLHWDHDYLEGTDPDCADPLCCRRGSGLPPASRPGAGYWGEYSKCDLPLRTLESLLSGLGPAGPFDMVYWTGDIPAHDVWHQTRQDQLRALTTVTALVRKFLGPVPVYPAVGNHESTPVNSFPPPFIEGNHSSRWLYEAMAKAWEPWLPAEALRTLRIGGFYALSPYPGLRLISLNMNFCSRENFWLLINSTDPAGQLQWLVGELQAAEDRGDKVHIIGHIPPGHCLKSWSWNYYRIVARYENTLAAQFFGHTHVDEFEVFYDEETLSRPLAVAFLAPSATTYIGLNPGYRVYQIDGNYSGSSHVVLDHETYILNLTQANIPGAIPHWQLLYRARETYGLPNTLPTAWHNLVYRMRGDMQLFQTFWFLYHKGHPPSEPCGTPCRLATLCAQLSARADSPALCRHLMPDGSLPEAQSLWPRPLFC
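HMU-PC0 cleavage (9 uM final) by human placental ASM, 60 min at 37 °C following 10 min compound exposure at RT; stopped at pH 10, fluorescence Ex 386/Em 447 nm.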
HepG2 viability: kills HepG2 cells in TGF-b inhibitor counter-screen; HepG2 CAGA-GFP viability, ATP luminescence, 18 h; Potency, µM (titrated, usually from 46.1 µM), for the others: at the top dose activity change, negative = cytotoxicity, usual class: cytotoxic; 410,000 compounds, 0.76% hits; AID 588856; further: potency means the concentration at half of the fitted maximal effect
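CellTiter-Glo luminescence gave cytotoxicity after 18 hours at 37 degrees C. The cells were HepG2 CAGA-GFP in 1% FBS DMEM, stimulated with 500 pg/mL TGF-beta after compound addition. %Activity was normalised to no-cell wells (complete cell-killing) and DMSO (no toxicity), and curves were fitted and classified.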
TGFb SMAD3 inh: inhibitors of TGF-b signaling | Potency, µM (titrated, usually from 46.1 µM), without a hit: at the highest dose activity, negative = inhibition, usual class: inhibitors | AID 588855 | 410,000 compounds, 1.2% hits | HepG2 CAGA-GFP TGF-b/SMAD3 reporter, GFP fluorescence, 18 h; TGF-beta stimulated, 500 pg/mL final; further: potency means the concentration at half of the fitted maximal effect; on the % scale 0 is the no-effect control and ±100 the full control effect; nearly all actives have a fitted effect of over 65% in size
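TGF-beta reporter screen: HEPG2 CAGA-GFP, 1% FBS, 500 pg/mL TGF-beta final, 18 h; per-cell GFP summed per well; curves fitted and categorized by class.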
An asterisk follows results filed as active; u = inconclusive; x = no result shown. Only some compounds are listed: those with a hit (about 19% of all), similar ones and a draw of the others. Unless noted, the call rests on the fitted dose curve; in most records, active means well fitted curve in the direction sought with a large enough effect; inconclusive means small, poorly fitted or top-dose-only effect, or another doubt; inactive means no such curve, though single readings can be large; an effect the other way counts as inactive or inconclusive.

SMILES	IL1B secr inh	DT40 TDP1 CPT	TDP1 cell noCPT	S-ASM inh	HepG2 viability	TGFb SMAD3 inh
COc1ccccc1Nc1nn2c(=O)c3ccc(C(=O)N4CCC(C)CC4)cc3nc2s1	-5	23µM*	18µM*	-25%	-18%	-28%
CC(C)C(NC(=O)c1ccccc1)C(=O)OCc1cc([N+](=O)[O-])cc2c1OCOC2 (stereo not drawn)	34	15µM*	12µM*	-3%	-9%	-9%
CC1(C(=O)NCc2ccccc2)Cc2c(-c3cccc(C(F)(F)F)c3)ccnc2O1 (stereo not drawn)	68	3.7µM*	5.8µM*	x	-3%	u
O=C(CCCSc1ccccc1)Nc1ccc(Cl)c(S(=O)(=O)N2CCOCC2)c1	-3	16µM*	18µM*	-14%	-4%	u
Cc1ccc(-c2ccccc2NC(=O)CCl)o1	-59*	15µM*	21µM*	3%	-6%	-9%
NC(=O)c1cccc2c1-c1ccccc1/C2=N/NC(N)=S	-5	15%	u	-3%	-14%	-27%
CCOC(=O)c1cc(OC)c2cccc(CN3CCCC(C)(C(=O)NCCOC)C3)c2c1 (stereo not drawn)	0	9.2µM*	6.5µM*	x	-48%	-27%
CCOc1ccc(-c2nc(-c3ccccc3)no2)cc1OCC	-3	u	u	-11%	-9%	u
CCOC(=O)c1scc(-c2ccccc2)c1S(=O)(=O)Nc1ccc(N(C)C)cc1	x	u	u	x	-9%	u
O=C(Oc1ccccc1)c1cccc2cccc(C(=O)Oc3ccccc3)c12	13	u	21µM*	-9%	-25%	-4%
COc1cc(Cl)c(C)cc1NC(=O)c1cc(CN2CCOCC2)on1	x	u	u	x	-25%	-2%
CC(=O)C(=Cc1ccc(Cl)cc1)C(=O)c1ccccc1	-108*	18µM*	18µM*	x	-64%	u
COc1ccc(C(=O)NNC(=O)c2cccc(S(=O)(=O)N3CCOCC3)c2)cc1	22	-14%	-11%	0%	8%	8%
CCN(CC)S(=O)(=O)c1cccc(C(=O)NC2CCCCC2)c1	4	-9%	u	-2%	-3%	u
C/C(=N\Nc1ccc(S(=O)(=O)Nc2ccccc2)cc1[N+](=O)[O-])c1ccc(N2CCOCC2)cc1	0	15µM*	2.6µM*	-18%	-10%	-15%
Cn1c(=O)c2c(-c3ccc(Cl)cc3)n(CCc3ccccc3)cc2n(C)c1=O	x	u	23µM*	x	-27%	u
COc1cccc(C(=O)NCCSCc2c(F)cccc2Cl)c1	-65*	2%	u	2%	5%	17%
COc1cccc(NC(=O)CCC2CCN(C(=O)C(OC)c3ccccc3)CC2)c1 (stereo not drawn)	-4	16µM*	21µM*	x	-10%	5%
Cn1c(/C(C#N)=C/c2ccc(O)cc2)nc2ccccc21	-20	u	-16%	-4%	-1%	3%
Cc1ccc(NS(=O)(=O)c2ccc(Cl)c(C(=O)Nc3ccccc3-c3nc4ccccc4[nH]3)c2)cc1C	-13	7.3µM*	8.2µM*	-7%	-77%	11µM*
CCOc1ccc(C(=O)c2ccccc2C(=O)O)cc1OCC	17	0%	0%	0%	10%	18%
O=C(CN1CCCc2ccccc21)N/N=C/c1ccccc1O	40	-99%	4.1µM*	155%	-32%	u
Cc1snnc1C(=O)NC(=S)Nc1ccccc1	14	-29%	13µM*	2%	-17%	-10%
CN(/N=C/c1cc(Br)cc(Br)c1O)c1cccc(C(F)(F)F)n1	-10	7.3µM*	16µM*	11%	3.2µM*	u
C=CCN1C(=O)C2(OCCCO2)c2cc(C)ccc21	-17	4%	3%	4%	2%	13%
SMILES	IL1B secr inh	DT40 TDP1 CPT	TDP1 cell noCPT	S-ASM inh	HepG2 viability	TGFb SMAD3 inh
Oc1ccc(Nc2nc(-c3cccs3)cs2)cc1	-3	-7%	6%	23%	-50%	-4%
COc1ccc(C=C(C(=O)c2ccccc2)C(=O)c2ccccc2)cc1	-82*	u	u	x	11µM*	u
Cc1ccc(NC(=O)N(Cc2cccnc2)Cc2ccco2)cc1C	-10	-21%	-8%	1%	2%	14%
CCOc1ccc(/C=N/O)cc1	9	4%	1%	-4%	3%	1%
O=C(NC1CCN(Cc2ccccc2)CC1)c1cccc(Br)c1	-25	16µM*	u	-3%	-50%	u
CC(C)=CCn1c2ccc(NC(=O)Nc3ccc(N(C)C)cc3)cc2c(=O)n1C	-20	u	18µM*	x	-2%	u
Cc1cc(S(=O)(=O)Nc2nc(CN3CCOCC3)nc3sc4c(c23)CCC4)ccc1F	29	u	26µM*	-2%	-24%	-25%
COC(=O)c1ccc2c(=O)n(CCCCCC(=O)N3CCN(c4cc(Cl)ccc4C)CC3)c(=O)[nH]c2c1	x	7.3µM*	5.8µM*	x	-8%	u
COc1ccc(OC)c(NC(=O)CN2C(=O)CSc3ccc(S(=O)(=O)N4CCCC4)cc32)c1	-18	-30%	-21%	0%	0%	-10%
O=[N+]([O-])c1cc(Br)c2c(c1)CCN2	8	3%	-27%	x	-24%	-8%
N#CCC(=O)Nc1ccc(C(=O)OCC(=O)NC(=O)NCc2ccco2)cc1	-8	18%	2%	-2%	2%	-9%
Cc1cc(S(=O)(=O)n2[nH]c(=O)c(CCO)c2C)c(Cl)cc1Cl	-9	16µM*	u	3%	-49%	-3%
Cc1cccc(OCC(=O)OC(C)C(=O)Nc2ccc(S(=O)(=O)N3CCCCC3)cc2)c1 (stereo not drawn)	0	-15%	-21%	-8%	-3%	22%
COc1ccccc1-c1nn2c(-c3cc(C)[nH]n3)nnc2s1	x	8.9µM*	7.9µM*	x	0%	-3%
Cc1ccc2[nH]c(=O)c(CN(Cc3ccccc3)Cc3nnnn3C3CCCC3)cc2c1	-72*	21µM*	u	-19%	-25%	12%
